Results as given in the supplement of paper PMC10646978.
± gives the standard deviation.

Key:
Details in all cases: modulator concentration 10 µM
[1] = test system: RAW-Dual (murine macrophage reporter line); assay: NF-kB reporter (SEAP) activity fold change vs agonist alone; higher = enhanced NF-kB activity
How it was run: (§1)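 RAW-Dual murine macrophage reporter cells were plated at 50 000 per well in 384-well plates, pin-transferred compound to 10 μM final, and pre-incubated for 1 hour at 37 °C before a PRR agonist was added and the cells incubated overnight. NF-κB activity was read from supernatant SEAP with QUANTI-Blue at 620 nm absorbance, and IRF activity from Lucia luciferase with QUANTI-Luc by luminescence. Each signal was expressed as fold change by dividing by the mean agonist-only control on the same plate. Two replicate plates were averaged, with errors obtained by propagation.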

[2] = test system: RAW-Dual (murine macrophage reporter line); assay: IRF reporter (Lucia luciferase) activity fold change vs agonist alone; higher = enhanced IRF activity
How it was run: as §1

[3] = test system: RAW-Dual (murine macrophage reporter line); assay: viability score (confluency relative to resting cells, overnight) (fraction); higher = more viable, active = viable (0.7 or more)
How it was run: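 Two confluency masks, generated with IncuCyte software over all imaged wells, were applied to IncuCyte images of RAW-Dual macrophages. The cells, in 384-well plates, had been exposed overnight to 10 μM final compound. The viability score is confluency as a fraction of resting cells, and a compound met the cutoff only with both masks above 70% of resting cells.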

[4] = agonist: CpG ODN 1826 0.5 ug/mL

| Compound | NF-kB reporter [1, 4] | NF-kB reporter ([1]; agonist: LPS 0.1 ug/mL) | NF-kB reporter ([1]; agonist: MPLA […]) | IRF reporter ([2]; agonist: 3'3'-cGAMP 10 ug/mL) | IRF reporter ([2]; agonist: LPS 0.1 ug/mL) | IRF reporter ([2]; agonist: MPLA […]) | viability score [3] |
| --- | --- | --- | --- | --- | --- | --- | --- |
| COc1ccccc1C=C(C#N)c1nc(-c2cc3cc(Br)ccc3oc2=O)cs1 | 0.951 ± 0.08 | 0.962 ± 0.075 | 0.943 ± 0.089 | 0.972 ± 0.069 | 1.31 ± 0.18 | 1.58 ± 0.27 | 1.02 (active) |
| CN(C)CCCN1c2ccccc2Sc2ccc(Cl)cc21 [Prestw-64] | 0.227 ± 0.066 | 1.1 ± 0.059 | 1.94 ± 0.12 | 0.71 ± 0.037 | 2.26 ± 0.33 | 2.24 ± 0.35 | 0.634 (inactive) |
| Cc1c(-c2ccccc2)nc2ccccc2c1C(=O)N1CCCC1 | 1.09 ± 0.095 | 1.13 ± 0.087 | 1.1 ± 0.069 | 1.01 ± 0.035 | 1.62 ± 0.18 | 1.24 ± 0.13 | 1.01 (active) |
| NS(=O)(=O)c1ccc2c(c1)CCCC2 | 0.512 ± 0.11 | 0.806 ± 0.22 | 0.661 ± 0.15 | 0.932 ± 0.057 | 0.925 ± 0.073 | 0.957 ± 0.3 | 0.863 (active) |
| CC(C)Cn1c(=O)n(C)c(=O)c2[nH]cnc21 | 1.41 ± 0.11 | 1.01 ± 0.055 | 1.08 ± 0.026 | 0.849 ± 0.049 | 0.88 ± 0.12 | 0.884 ± 0.21 | 0.983 (active) |
| COc1cc(NC(=O)COc2ccc(C(C)C)c(C)c2)c(OC)cc1Cl | 0.818 ± 0.038 | 1.04 ± 0.1 | 1.71 ± 0.75 | 1.01 ± 0.047 | 1.25 ± 0.19 | 1.28 ± 0.39 | 0.96 (active) |
| COc1ccc(NC(=O)CN(c2ccc(C)c(C)c2)S(C)(=O)=O)cc1 | 0.831 ± 0.068 | 1.02 ± 0.061 | 1.07 ± 0.12 | 0.88 ± 0.046 | 1.46 ± 0.084 | 1.53 ± 0.14 | 0.998 (active) |
| Cc1ccc(-c2cc(-c3ccccc3)nc(NN=Cc3ccc(O)cc3)n2)cc1 | 0.952 ± 0.12 | 1.3 ± 0.14 | 1.7 ± 0.17 | 0.228 ± 0.026 | 0.942 ± 0.12 | 0.949 ± 0.12 | 0.923 (active) |
| COc1ccc(CNc2nc(N3CCC[C@H]3CO)ncc2C(=O)NCc2ncccn2)cc1Cl | 0.245 ± 0.011 | 0.629 ± 0.12 | 0.771 ± 0.043 | 1.51 ± 0.23 | 1.39 ± 0.4 | 1.23 ± 0.36 | 1 (active) |
| O=C(CCCCCN1C(=O)c2cccc3cccc(c23)C1=O)NO | 1.71 ± 0.32 | 1.43 ± 0.12 | 4.2 ± 0.32 | 0.062 ± 0.0017 | 0.581 ± 0.061 | 0.632 ± 0.12 | 0.536 (inactive) |
| Fc1ccc(Oc2nc(Nc3cccc(Cl)c3)nc(N3CCOCC3)n2)cc1 | 0.331 ± 0.028 | 1.33 ± 0.089 | 2.57 ± 0.15 | 0.757 ± 0.052 | 2.94 ± 0.22 | 2.19 ± 0.34 | 0.84 (active) |
| CS(=O)(=O)O.Cc1c(O)cccc1C(=O)N[C@@H](CSc1ccccc1)[C@H](O)CN1C[C@H]2CCCC[C@H]2C[C@H]1C(=O)NC(C)(C)C | 0.399 ± 0.017 | 0.968 ± 0.08 | 1.29 ± 0.07 | 1.09 ± 0.056 | 1.26 ± 0.29 | 1.32 ± 0.46 | 0.987 (active) |
| Nc1ncnc2c1ncn2[C@@H]1O[C@H](CO)[C@@H](O)[C@H]1O | 1.03 ± 0.08 | 1.13 ± 0.079 | 1.17 ± 0.11 | 1.22 ± 0.25 | 0.879 ± 0.03 | 0.852 ± 0.11 | 1 (active) |
| CC(=O)Oc1ccc2occ(C(=O)c3cccs3)c2c1 | 0.844 ± 0.099 | 0.964 ± 0.13 | 1.19 ± 0.14 | 0.836 ± 0.039 | 1.17 ± 0.074 | 1.26 ± 0.18 | 1.02 (active) |
| Cc1cccc(C(=O)Nc2cccc([N+](=O)[O-])c2C)c1 | 1.1 ± 0.067 | 1 ± 0.062 | 0.86 ± 0.095 | 0.964 ± 0.04 | 1.33 ± 0.15 | 1.12 ± 0.099 | 0.992 (active) |
| Cc1cc(CCNS(=O)(=O)c2cccc(C(F)(F)F)c2)nn1C | 0.898 ± 0.068 | 0.995 ± 0.1 | 0.988 ± 0.06 | 0.96 ± 0.06 | 0.961 ± 0.097 | 1 ± 0.23 | 1 (active) |
| COc1ccc(C(=O)ON=C(N)c2ccc(OC)c(OC)c2)cc1OC | 0.825 ± 0.096 | 0.878 ± 0.09 | 0.971 ± 0.086 | 0.933 ± 0.078 | 1.1 ± 0.07 | 1.13 ± 0.11 | 1.01 (active) |
| Cc1ccc(CSc2nc3sc4c(c3c(=O)n2-c2ccccc2)CC(C)(C)OC4)c(C)c1 | 0.984 ± 0.093 | 1.06 ± 0.075 | 0.91 ± 0.054 | 1.05 ± 0.039 | 1.41 ± 0.12 | 1.1 ± 0.21 | 1.02 (active) |
| CCOc1cc2ncc(C#N)c(Nc3ccc(OCc4ccccn4)c(Cl)c3)c2cc1NC(=O)/C=C/CN(C)C | 0.161 ± 0.007 | 0.781 ± 0.075 | 0.907 ± 0.092 | 0.694 ± 0.032 | 1.46 ± 0.26 | 1.56 ± 0.57 | 0.977 (active) |
| CN1CCC(COc2cnc(-c3cccc(Cn4nc(-c5cccc(C#N)c5)ccc4=O)c3)nc2)CC1 | 0.884 ± 0.28 | 1 ± 0.055 | 1.06 ± 0.082 | 0.713 ± 0.04 | 1.11 ± 0.14 | 1.37 ± 0.36 | 0.625 (inactive) |
| CC(C)c1ccc2oc3nc(N)c(C(=O)O)cc3c(=O)c2c1 | 1.2 ± 0.16 | 1.23 ± 0.15 | 0.91 ± 0.052 | 0.858 ± 0.026 | 1.28 ± 0.32 | 1.16 ± 0.18 | 0.993 (active) |
| CCOC(=O)C1CCN(C(=O)c2ccc(C#CC(C)(C)O)cc2)CC1 | 0.747 ± 0.063 | 0.845 ± 0.041 | 1.1 ± 0.1 | 0.91 ± 0.048 | 1.34 ± 0.077 | 1.46 ± 0.12 | 1.01 (active) |
| CC(C)(O)CNc1nc(Nc2ccnc(C(F)(F)F)c2)nc(-c2cccc(C(F)(F)F)n2)n1 | 1.13 ± 0.37 | 1.19 ± 0.079 | 1.12 ± 0.087 | 1.01 ± 0.053 | 1.3 ± 0.19 | 1.54 ± 0.15 | 0.999 (active) |
| COC(=O)c1cccc(-c2ccc(C=NN3C(=O)C4C5C=CC(CC5)C4C3=O)o2)c1 (configuration not stated) | 1.04 ± 0.1 | 1.14 ± 0.082 | 0.815 ± 0.055 | 0.867 ± 0.025 | 1.55 ± 0.22 | 1.36 ± 0.14 | 1 (active) |
| CC(C)(C)C1CCc2c(sc(NC(=O)c3ccc(F)cc3)c2C(N)=O)C1 (configuration not stated) | 0.981 ± 0.16 | 0.999 ± 0.12 | 1 ± 0.13 | 0.914 ± 0.041 | 1.24 ± 0.3 | 1.24 ± 0.21 | 0.56 (inactive) |
| CSc1nc2cc(Oc3cccc(Cl)c3Cl)c(Cl)cc2[nH]1 | 0.416 ± 0.14 | 0.771 ± 0.084 | 0.63 ± 0.037 | 0.831 ± 0.025 | 1.41 ± 0.26 | 1.34 ± 0.21 | 0.921 (active) |
